The text below walks through data of PubChem BioAssay (NCATS).

Results filed as inconclusive are left out. A number with no mark means an inactive call. Activity calls are given as the source filed them. The call rests on the fitted dose curve; in most records, active means well fitted curve in the direction sought with a large enough effect; inconclusive means small, poorly fitted or top-dose-only effect, or another doubt; inactive means no such curve, though single readings can be large; an effect the other way counts as inactive or inconclusive. Where a SMILES comes first, the peptide text is derived from it. [ ]: non-standard residue; d: D form. 2Abz = Nc1ccccc1C(=O)O

The nature of assay [1]: Primary qHTS for inhibitors of nuclear receptor binding SET domain protein 2 (NSD2) in an isogenic RCH-ACV NSD2 p.E1099K mutant (9B) (AID 1645876). On the technique in general: Quantitative high-throughput screening tests each substance at several concentrations.
Assay [2] is described as follows: Primary qHTS for inhibitors of nuclear receptor binding SET domain protein 2 (NSD2) in an RCH-ACV wild type WT cells (2C) (AID 1645877).
Further: nearly all actives have a fitted effect of over 70% in size.
On the % scale 0 is the no-effect control and ±100 the full control effect.

With `C[C@@H]1C[C@H](O)/C=C/[C@H](O)[C@@H](O)CC(=O)O1`, the Potency result in assay [1] and in assay [2] was “inactive” throughout.

Take `C[C@@H]1C(=O)O[C@H]2CC34[C@H]5C[C@@H](C(C)(C)C)C36[C@@H](OC(=O)[C@@H]6O)O[C@@]4(C(=O)O5)[C@]21O` (stereo not given in full): the Potency entry in assay [1] and in assay [2] was “inactive” throughout.

Turning to `O=C(O[C@H]1[C@@H]2C=CO[C@@H](O[C@@H]3O[C@H](CO)[C@@H](O)[C@H](O)[C@H]3O)[C@@H]2[C@@]2(CO)O[C@@H]12)c1ccc(O)c(O)c1`, the Potency result in assay [1] and in assay [2] was “inactive” each time.

As to `CC1=C2C(=O)C=C(CO)[C@@H]2[C@H]2OC(=O)[C@H](C)[C@@H]2[C@@H](O)C1`, the Potency result in assay [1] and in assay [2] was “inactive” in each case.

Regarding `COc1cc(/C=C/C(=O)OC(C)(C)C(OC2OC(CO)C(O)C(O)C2O)C(=O)OCc2ccc(OC3OC(CO)C(O)C(O)C3O)cc2)ccc1O` (stereo not given), the Potency result in assay [1] and in assay [2] was “inactive” throughout.

Turning to `COC1=CC(=O)C[C@@H](C)[C@]12Oc1cc(OC)cc(OC)c1C2=O`, the Potency entry in assay [1] and in assay [2] was “inactive” throughout.

On to `CC1(C)CC2C(O)C3=C(CC(C)(O)C2C1)C(=O)OC3O` (stereo not given), for which the Potency result in assay [1] and in assay [2] was “inactive” in each case.

Consider `C=C1C[C@]23C[C@H]1CC[C@H]2[C@]1(C)CCC[C@@]2(CO)C(=O)O[C@H]([C@H]21)[C@@H]3O`, for which the Potency entry in assay [1] and in assay [2] was “inactive” in each case.

In the case of `CC(C)(OC1OC(CO)C(O)C(O)C1O)C1CCC(O)(CO)C2CC(O)C(C)(O)C2C1` (stereo not given), the Potency entry in assay [1] and in assay [2] was “inactive” each time.

For `CCC(C)/C=C(C)/C=C/C1=CC2=C(Cl)C(=O)C(C)(OC(C)=O)C(=O)C2=CN1C1CCCCN(C(CCC(N)=O)C(=O)O)C1=O` (stereo not given), the Potency result in assay [1] and in assay [2] was “inactive” each time.

Take `COC(=O)c1cc(CN2CCN(C(=N)N)CC2)cc(C(=O)N2CCN(C(=O)c3ccc(C(=N)N)cc3)CC2)c1`: the Potency entry in assay [1] and in assay [2] was “inactive” in each case.

Regarding `COc1cc(CCc2ccccc2)c(C(=O)O)c2c1CC(C(C)(C)O)O2` (stereo not given), the Potency result in assay [1] and in assay [2] was “inactive” throughout.

Consider `CCC(C)C1NC(=O)C2CCCN2C(=O)C(C(C)C)NC(=O)c2ccccc2NC(=O)C(Cc2ccc(O)cc2)NC(=O)C(C)NC(=O)C(C(C)O)NC1=O` (stereo not given) (cyclo([2Abz]VPITAY); configuration not given here), for which the Potency result in assay [1] and in assay [2] was “inactive” throughout.

`CC1=CC(=O)CC(C)(C)C1CCC(C)OC1OC(COC(=O)c2cc(O)c(O)c(O)c2)C(O)C(O)C1O` (stereo not given): the Potency result in assay [1] and in assay [2] was “inactive” in each case.

As for `CC1CCC2(C(=O)OC3OC(CO)C(O)C(O)C3O)CCC3(C(=O)O)C(=CCC4C5(C)CCC(OC6OC(C)C(O)C(O)C6O)C(C)(C)C5CCC43C)C2C1C` (stereo not given), the Potency entry in assay [1] and in assay [2] was “inactive” in each case.

Turning to `CC(=O)O[C@@H]1[C@H](O[C@@H]2O[C@H](CO)[C@@H](O)[C@H](O)[C@H]2O)[C@@H](O[C@@H]2O[C@@H](C)[C@H](O)[C@@H](O[C@@H]3O[C@H](CO)[C@@H](O)[C@H](O)[C@H]3O)[C@H]2O)[C@H](OC(=O)C23CCC4(C)C(=CCC5C6(C)CC(O)C(O[C@@H]7O[C@H](C(=O)O)[C@@H](O)[C@H](O)[C@H]7O)C(C)(C(=O)O)C6CCC54C)C2CC(C)(C)CC3O)O[C@@H]1C` (stereo not given in full), the outcome in assay [1] is “inactive [at 9.23 µM]”. In assay [2], the activity change, negative = cell killing was 0.269% [at 9.23 µM].

In the case of `C[C@@H]1CC[C@]2(C(=O)O)CC[C@]3(C)C(=CCC4[C@]5(C)C(CC[C@]43C)C(C)(C)[C@@H](O)[C@H](O)[C@@H]5O)C2[C@]1(C)O` (stereo not given in full), the Potency entry in assay [1] and in assay [2] was “inactive” each time.

Turning to `O=C(CCO[C@@H]1O[C@H](CO)[C@@H](O)[C@H](O)[C@H]1O)c1ccc(O)cc1`, the Potency result in assay [1] and in assay [2] was “inactive” in each case.

With `CC(=O)OC[C@@]12[C@@H](OC(C)=O)C[C@@H](C)[C@](C)([C@@H]3C[C@H]4C=CO[C@H]4O3)[C@H]1CCC[C@]21CO1`, the Potency entry in assay [1] and in assay [2] was “inactive” in each case.

Take `CNC(=O)[C@H]1O[C@@H](n2cnc3c(NCc4ccc(N)c(I)c4)ncnc32)[C@H](O)[C@@H]1O`: the activity change, negative = viability loss in assay [1] was -0.539% [at 9.23 µM]. The activity change, negative = cell killing in assay [2] is 2.39% [at 9.23 µM].

Take `C=CC1C(O[C@@H]2O[C@H](CO)[C@@H](O)[C@H](O)[C@H]2O)OC=C(C(=O)OC)C1CC(=O)O` (stereo not given in full): the Potency entry in assay [1] and in assay [2] was “inactive” in each case.

Take `C[C@]12CCC[C@](C)(C(=O)O)C1CCC13C=C(CO)C(CCC12)C3` (stereo not given in full): the Potency entry in assay [1] and in assay [2] was “inactive” each time.

Regarding `CC(C)(O)c1ccc2c(c1)C(O)CC1C(C)(C(=O)O)CCCC21C` (stereo not given), the Potency entry in assay [1] and in assay [2] was “inactive” each time.

Turning to `COC(=O)[C@@]1(C)CC[C@]2(C(=O)O[C@@H]3O[C@H](CO)[C@@H](O)[C@H](O)[C@H]3O)CC[C@]3(C)C(=CCC4[C@@]5(C)CC[C@H](O[C@@H]6O[C@H](C(=O)O)[C@@H](O)[C@H](O)[C@H]6O)C(C)(C)C5CC[C@]43C)[C@@H]2C1` (stereo not given in full), the activity change, negative = viability loss in assay [1] was -18.6% [at 9.23 µM]. In addition, the activity change, negative = cell killing in assay [2] was -26.4% [at 9.23 µM].

Turning to `CC(=O)Oc1cc2c(s1)CCN([C@H](C(=O)C1CC1)c1ccccc1F)C2`, the Potency entry in assay [1] and in assay [2] was “inactive” each time.
